# From the supplement of paper PMC10811239
# Counter-ions that a name gives are not always drawn.
# Assays:
# Experiment in all cases: bioluminescence (viable cell) signal fold change after vs before treatment, normalised to DMSO (ratio); higher = more tumour cell growth / less inhibition
# Conditions in all cases: 10 µM; treatment time 6 days
# [1] = test system: LEGO organoid PT (PTEN-/-; TP53-/-)
# Description: (§1)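 Luc2-labelled iPSC-derived glioblastoma-like organoids (LEGOs, genotypes PT = PTEN-/-;TP53-/-, PTCC = plus CDKN2A/B-/-, PTN = plus NF1-/-) were treated with 10 uM drug for 6 days (applied every other day) at 37 C. Bioluminescence imaging was done before treatment and 2 days after the last dose. BLI signals were normalised to the DMSO control on the same day and then to the pre-treatment signal (N=3).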
# [2] = test system: LEGO organoid PTCC (PTEN-/-; TP53-/-; CDKN2A-/-; CDKN2B-/-)
# Description: as §1
# [3] = test system: LEGO organoid PTN (PTEN-/-; TP53-/-; NF1-/-)
# Description: as §1
Compound,bioluminescence [1],bioluminescence [2],bioluminescence [3]
C#CCN[C@@H]1CCc2ccccc21 [Rasagiline],2.76,1.19,0.976
CSCC[C@@H](N)C(=O)O [Methionine],1.1,0.816,1.35
CC(C)NCC(O)COc1ccc(CC(N)=O)cc1 (centres undefined) [Atenolol],1.39,0.484,0.649
N[C@H](C(=O)O)[C@H](O)c1ccc(O)c(O)c1 [Droxidopa],1.08,2.59,3.13
Cc1cc(NS(=O)(=O)c2ccc(N)cc2)no1 [Sulfamethoxazole],3.73,1.56,1.8
Cc1ccccc1C(OCCN(C)C)c1ccccc1.Cl (centres undefined) [Orphenadrine hydrochloride],1.02,1.18,1.59
Nc1nc(NC2CC2)c2ncn([C@H]3C=C[C@@H](CO)C3)c2n1.Nc1nc(NC2CC2)c2ncn([C@H]3C=C[C@@H](CO)C3)c2n1.O=S(=O)(O)O [Abacavir sulfate],0.703,1.28,1.95
CN1[C@@H]2CC[C@H]1C[C@@H](OC(c1ccccc1)c1ccccc1)C2.CS(=O)(=O)O [Benztropine mesylate],1.14,0.793,0.419
CS(=O)(=O)O.Cc1ccc(NC(=O)c2ccc(CN3CCN(C)CC3)cc2)cc1Nc1nccc(-c2cccnc2)n1 [Imatinib Mesylate],0.751,1.35,2.11
COc1cccc2c1C(=O)c1c(O)c3c(c(O)c1C2=O)C[C@@](O)(C(=O)CO)C[C@@H]3O[C@H]1C[C@H](N)[C@@H](O)[C@H](C)O1.Cl [Epirubicin hydrochloride],0,0,0.00894
C/C=C(/C)C(=O)O[C@H]1C(C)=C[C@]23C(=O)[C@@H](C=C(CO)[C@@H](O)[C@]12O)[C@H]1[C@@H](C[C@H]3C)C1(C)C [Ingenol Mebutate],0.841,1.37,2.33
C[C@@H](c1ncncc1F)[C@](O)(Cn1cncn1)c1ccc(F)cc1F [Voriconazole],0.515,0.587,1.46
O=C([O-])Cc1ccccc1Nc1c(Cl)cccc1Cl.[Na+] [Diclofenac sodium],0.777,1.05,1.75
Cl.Cc1ccsc1\C(=C\CCN1CCC[C@H](C1)C(O)=O)c1sccc1C [Tiagabine hydrochloride],1.04,2.4,0.83
N=C(N)NCCCC[C@@H]1NC(=O)CCSSC[C@@H](C(N)=O)NC(=O)[C@@H]2CCCN2C(=O)[C@H](Cc2c[nH]c3ccccc23)NC(=O)[C@H](CC(=O)O)NC(=O)CNC1=O [Eptifibatide],1.89,0.768,0.917
CCc1cc(/C(C)=N/OCc2ccc(C3CCCCC3)c(C(F)(F)F)c2)ccc1CN1CC(C(=O)O)C1 [Siponimod],0.646,2.91,0.811
CCc1c2c(nc3ccc(OC(=O)N4CCC(N5CCCCC5)CC4)cc13)-c1cc3c(c(=O)n1C2)COC(=O)[C@]3(O)CC [Irinotecan],2.7,2.25,0.884
Cc1c(C)c2c(c(C)c1O)CC[C@@](C)(CCC[C@H](C)CCC[C@H](C)CCCC(C)C)O2 [α-Vitamin E],1.31,1.41,2.48
CN1CC(=O)N2[C@H](c3ccc4c(c3)OCO4)c3[nH]c4ccccc4c3C[C@@H]2C1=O [Tadalafil],1.59,1.47,0.562
COC(=O)/C=C/C(=O)OC [Dimethyl fumarate],0.759,0.94,1.44

Compound,bioluminescence [1],bioluminescence [2],bioluminescence [3]
CO[C@@H]1[C@H](N(C)C(=O)c2ccccc2)C[C@H]2O[C@]1(C)n1c3ccccc3c3c4c(c5c6ccccc6n2c5c31)C(=O)NC4 [Midostaurin],0.527,1.65,0.647
CCc1cc2c(cc1N1CCC(N3CCOCC3)CC1)C(C)(C)c1[nH]c3cc(C#N)ccc3c1C2=O.Cl [Alectinib hydrochloride],0.656,0.838,1.36
C[C@H]1COc2c(N3CCN(C)CC3)c(F)cc3c(=O)c(C(=O)O)cn1c23 [Levofloxacin],0.997,0.587,0.861
CC(=O)OCC(=O)[C@@]1(O)CC[C@H]2[C@@H]3CCC4=CC(=O)C=C[C@]4(C)[C@H]3[C@@H](O)C[C@@]21C [Prednisolone-21-acetate],0.578,1.01,0.956
CC(C(=O)O)c1cccc(C(=O)c2ccccc2)c1 (centres undefined) [Ketoprofen],0.893,1.2,1.02
CN(C)CC(c1ccc(O)cc1)C1(O)CCCCC1.O=C(O)CCC(=O)O (centres undefined) [Desvenlafaxine succinate hydrate],1.67,0.582,0.536
CCCCCCCCc1ccc(CCC(N)(CO)CO)cc1.Cl [Fingolimod hydrochloride],1.07,1.07,0.473
CCCCOc1ccc(C(=O)CCN2CCCCC2)cc1.Cl [Dyclonine hydrochloride],0.967,1.03,1.13
CCc1nc(N)nc(N)c1-c1ccc(Cl)cc1 [Pyrimethamine],0.65,1.06,0.803
C[C@]12CCC3=C4CCC(=O)C=C4CC[C@H]3[C@@H]1CC[C@@]2(O)CC#N [Dienogest],0.653,3.61,0.658
CN(C)CCOC(C)(c1ccccc1)c1ccccn1.O=C(O)CCC(=O)O (centres undefined) [Doxylamine succinate],0.83,1.17,0.999
CN(C)C(=N)NC(=N)N [Metformin],0.733,1.89,2.37
CC[C@]1(O)C[C@H]2C[N@](CCc3c([nH]c4ccccc34)[C@@](C(=O)OC)(c3cc4c(cc3OC)N(C=O)[C@H]3[C@@](O)(C(=O)OC)[C@H](OC(C)=O)[C@]5(CC)C=CCN6CC[C@]43[C@@H]65)C2)C1.O=S(=O)(O)O [Vincristine sulfate],0.224,2.47,0.8
CN(C)C(=N)NC(=N)N.Cl [Metformin hydrochloride],2.55,1.27,1.35
Nc1cccc2c1C(=O)N(C1CCC(=O)NC1=O)C2=O (centres undefined) [Pomalidomide],1.5,2.56,1.12
Cl.O=C1CC2(CCCC2)CC(=O)N1CCCCN1CCN(c2ncccn2)CC1 [Buspirone hydrochloride],1.22,1.47,0.759
Cc1ccc(Nc2nccc(N(C)c3ccc4c(C)n(C)nc4c3)n2)cc1S(N)(=O)=O.Cl [Pazopanib HCl],0.626,1.41,1.02
COc1cc2c(cc1OC)C(=O)C(CC1CCN(Cc3ccccc3)CC1)C2 (centres undefined) [Donepezil],0.84,0.645,1.1
CCCOc1ccc(S(=O)(=O)NCCC2CCCN2C)cc1-c1nc2c(CCC)nn(C)c2c(=O)[nH]1 (centres undefined) [Udenafil],1.36,1.32,1.09
CC(C)(S)[C@@H](N)C(=O)O [d-penicillamin],0.964,0.914,1.11

Compound,bioluminescence [1],bioluminescence [2],bioluminescence [3]
Nc1nc2c(ncn2COCCO)c(=O)[nH]1 [Aciclovir],2.34,2.16,4.45
CN(CCOc1ccc(CC2SC(=O)NC2=O)cc1)c1ccccn1 (centres undefined) [Rosiglitazone],0.664,1.87,1.22
CCn1c(=O)c2c(nc(/C=C/c3ccc(OC)c(OC)c3)n2C)n(CC)c1=O [Istradefylline],0.737,3.38,6.31
O=C(c1cc(Cc2n[nH]c(=O)c3ccccc23)ccc1F)N1CCN(C(=O)C2CC2)CC1 [Olaparib],1.23,1.32,0.865
CCC(CC)O[C@@H]1C=C(C(=O)O)C[C@H](N)[C@H]1NC(C)=O [Oseltamivir acid],0.803,0.404,1.58
Nc1nc2ccc(OC(F)(F)F)cc2s1 [Riluzole],0.939,1.26,1.01
CC(C(=O)O)c1ccc(-c2ccccc2)c(F)c1 (centres undefined) [Flurbiprofen],1.09,0.856,1.47
Cl.CNCC\C=C1\c2ccccc2CCc2ccccc12 [Nortriptyline hydrochloride],0.795,0.717,0.835
CC(C)(Sc1cc(C(C)(C)C)c(O)c(C(C)(C)C)c1)Sc1cc(C(C)(C)C)c(O)c(C(C)(C)C)c1 [Probucol],0.49,0.73,0.748
O=C(O)c1cc(/N=N/c2ccc(S(=O)(=O)Nc3ccccn3)cc2)ccc1O [Sulfasalazine],0.941,1.43,0.504
N[C@@H](Cc1ccc(O)c(O)c1)C(=O)O [Levodopa],0.963,1.76,1.33
Cl.O=C1c2cccc3c2[C@H](CCC3)CN1[C@@H]1CN2CCC1CC2 [Palonosetron hydrochloride],1.19,0.952,1.4
C[C@]12C=CC(=O)C=C1CC[C@@H]1[C@@H]2[C@@H](O)C[C@@]2(C)[C@H]1CC[C@]2(O)C(=O)CO [Prednisolone],0.904,1.29,1.71
NC(=O)N[C@@H](CCC(=O)O)C(=O)O [Carglumic Acid],1.27,0.631,1.55
NC[C@H]1CC[C@H](C(=O)O)CC1 [Amstat],1.51,0.622,0.778
CC[C@@]1(O)C(=O)OCc2c1cc1n(c2=O)Cc2cc3c(CN(C)C)c(O)ccc3nc2-1.Cl [Topotecan hydrochloride],1.39,0.236,0.171
Cc1cn([C@H]2C=C[C@@H](CO)O2)c(=O)[nH]c1=O [Stavudine],3.29,0.83,0.812
CC1=C(/C=C/C(C)=C/C=C/C(C)=C/C(=O)O)C(C)(C)CCC1 [Tretinoin],0.834,0.531,1.41
